Source: PubChem BioAssay
Most compounds without a hit are left out; they make up all but 7.5% or so of the library.
FLuc modulator = firefly luciferase modulation, counter-screen for miR-21 project. P08659. purified FLuc, Km substrates, luminescence inhibition. Potency, µM (highest dose often 57.5 µM), actives largely listed as inhibitors. actives 6.9% (n = 360,000). AID 588342; also: nearly all actives have a fitted effect of over 55% in size
Target sequence (P08659 whole entry, looked up): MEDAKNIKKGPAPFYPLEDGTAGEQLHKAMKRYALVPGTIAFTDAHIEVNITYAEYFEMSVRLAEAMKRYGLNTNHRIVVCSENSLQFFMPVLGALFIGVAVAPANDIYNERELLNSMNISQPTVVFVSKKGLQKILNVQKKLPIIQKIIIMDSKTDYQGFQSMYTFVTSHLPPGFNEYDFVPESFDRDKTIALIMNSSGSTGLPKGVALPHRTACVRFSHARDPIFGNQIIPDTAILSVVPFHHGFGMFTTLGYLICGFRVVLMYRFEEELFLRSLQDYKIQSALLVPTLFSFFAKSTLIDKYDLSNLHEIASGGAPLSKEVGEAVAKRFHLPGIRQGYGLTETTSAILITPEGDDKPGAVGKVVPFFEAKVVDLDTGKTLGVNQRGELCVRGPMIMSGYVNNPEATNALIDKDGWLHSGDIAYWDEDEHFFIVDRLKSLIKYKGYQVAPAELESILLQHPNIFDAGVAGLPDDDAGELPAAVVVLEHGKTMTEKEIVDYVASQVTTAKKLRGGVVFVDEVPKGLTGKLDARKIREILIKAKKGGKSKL
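Purified P. pyralis luciferase, 10 nM final, with Km-level 10 uM D-luciferin and 10 uM ATP in 50 mM Tris acetate pH 7.5, 10 mM Mg acetate, 0.01% Tween-20, 0.05% BSA; 6-point qHTS titration about 60 µM downward; luminescence read.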
SMN2 splice up = increases expression of the SMN2 splice variant | Potency, µM (top dose mostly 46.1 µM), most hits filed as activators | HEK293 SMN2-luciferase splicing reporter, luminescence, 30-36 h | actives 2.8% (n = 210,000); also: nearly all actives have a fitted effect of over 55% in size
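qHTS luciferase splicing reporter: luminescence rises when SMN2 exon 7 is included in transfected HEK293 cells. Compound exposure lasted 30-36 h at 37C, with 4.5 mM final sodium butyrate as control, followed by a ONE-Glo read.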
ELG1 genotox = inducers of genotoxicity in HEK293T ELG1-luciferase cells; HEK293T ELG1-luciferase reporter, luminescence, 16 h; Potency, µM (doses to about 46 µM), hits mostly activators; actives 1.3% (n = 330,000); also: nearly all actives have a fitted effect of over 60% in size
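ELG1-luciferase HEK293T cells, 2,000/well; compound pinned in; 16 hr, 37 °C, 5% CO2; ONE-Glo, 30 min RT; luminescence on CCD imager.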
NPC1 promoter act = activators of NPC1 promoter; Huh7 NPC1 promoter luciferase reporter, 24 h; Potency, µM (titrated, usually from 9.22 µM), most hits filed as activators; actives 2.4% (n = 320,000); also: nearly all actives have a fitted effect of over 60% in size
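Stable NPC1-promoter luciferase Huh7 line; cpd (DMSO) 24 h, 37 °C, 5% CO2; Amplite luciferase reagent 10 min RT; luminescence readout. qHTS format.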
Luc counter = blocks Kinase-Glo luciferase, a counter-screen artifact. Potency, µM (titrated, usually from 38.3 µM), most hits filed as inhibitors. actives 0.28% (n = 200,000). Kinase-Glo luciferase, ATP luminescence, 8 min. Q27757; also: nearly all actives have a fitted effect of over 60% in size
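Light output from Kinase-Glo luciferase with luciferin and 10 uM ATP in 50 mM imidazole pH 7.2, KCl, MgCl2, Tween 20, BSA; compound pin-delivered, 8-min ambient incubation, then luminescence read.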
Rab9 promoter act = activates the Rab9 promoter; Huh7 Rab9 promoter-luciferase reporter, luminescence, 24 h; Potency, µM (highest dose often 9.22 µM), usual class: activators; AID 485297; actives 2.8% (n = 320,000); also: nearly all actives have a fitted effect of over 60% in size
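Huh7 cells stably carrying Rab9 promoter–luciferase reporter, plated 1500 cells/well, compound added after 2 h and incubated 24 h at 37 °C; luciferase luminescence then read after 10 min with detection reagent.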
Large screens that a line does not name were inactive. Calls follow the shape of the dose curve; as a rule, active = well fitted curve in the direction sought with a large enough effect; inconclusive = small, poorly fitted or top-dose-only effect, or another doubt; inactive = no such curve, though single readings can be large; an effect the other way counts as inactive or inconclusive.

CC1CCc2sc(C(=O)NNC(=S)NCC3CCCO3)cc2C1 (configuration not stated)	none (no result: SMN2 splice up, Luc counter)
Cc1nnc(NC(=O)c2ccc(-c3cccc(C(F)(F)F)c3)o2)s1	SMN2 splice up inconclusive
CCCOC1CCCN(C(=O)c2cc(COc3ccc(F)c(F)c3)on2)C1 (configuration not stated)	FLuc modulator 21µM, ELG1 genotox inconclusive, NPC1 promoter act 2.8µM, Rab9 promoter act 2.8µM (no result: SMN2 splice up, Luc counter)
CCSc1nnc(NC(=O)c2ccc3c(c2)OCO3)s1	FLuc modulator 6.7µM, SMN2 splice up 10µM, ELG1 genotox 2.1µM, NPC1 promoter act 2.5µM, Rab9 promoter act 1.6µM
C/C(=N/NC(=O)c1ccc(Br)o1)c1ccncc1	FLuc modulator inconclusive
CC1(C)Cc2c(cnn2-c2ccccc2)C(NC(=O)CCCn2cncn2)C1 (configuration not stated)	ELG1 genotox inconclusive (no result: SMN2 splice up, Luc counter)
CCc1cccc(NC(=O)CN(C)S(=O)(=O)c2ccc3c(c2)CCCN3C(C)=O)c1	none (no result: SMN2 splice up, ELG1 genotox, NPC1 promoter act, Luc counter, Rab9 promoter act)
c1ccc(COc2ccc(OCCCCN3CCCC3)cc2)cc1	FLuc modulator 12µM, ELG1 genotox inconclusive, NPC1 promoter act 2.2µM, Rab9 promoter act 2.5µM (no result: SMN2 splice up, Luc counter)
CCOc1ccc(OCc2ccc(C(=O)Nc3ccc(Cl)cn3)o2)cc1	FLuc modulator inconclusive, SMN2 splice up 18µM, NPC1 promoter act inconclusive
COc1ccc(NC(=O)/C=C/c2cc(OC)c(OC)c(OC)c2)cn1	none
O=C(O)c1c2c(nc3ccccc13)/C(=C/c1ccc(OC(F)F)cc1)CCC2	FLuc modulator 12µM, ELG1 genotox inconclusive, NPC1 promoter act inconclusive, Rab9 promoter act inconclusive (no result: SMN2 splice up, Luc counter)
O=C(Nc1ccc(N2CCOCC2)cc1N1CCOCC1)c1cccs1	none
CCN(CC)CCCCCCCCOC(=O)c1cc(OC)c(OC)c(OC)c1	ELG1 genotox 18µM
Cc1ccccc1CNC(=O)C(C)n1nc(C)n2c(cc3occc32)c1=O (configuration not stated)	none (no result: ELG1 genotox, NPC1 promoter act, Luc counter, Rab9 promoter act)
Cc1cccc(NC(=O)c2ccc(C(=O)Nc3cccc(C)c3C)cc2)c1C	none (no result: ELG1 genotox, NPC1 promoter act, Luc counter, Rab9 promoter act)
COc1ccc(C(=O)Cc2nnc(C)s2)c(OC)c1	FLuc modulator inconclusive, SMN2 splice up inconclusive, ELG1 genotox inconclusive, Rab9 promoter act inconclusive
CCOC(=O)C(C)Sc1ncnc2c1nnn2-c1ccc(F)cc1 (configuration not stated)	FLuc modulator 12µM, NPC1 promoter act inconclusive, Rab9 promoter act inconclusive
CCCC(=O)N(C)c1nnc(-c2ccc(OC)cc2)s1	FLuc modulator 7.57µM, ELG1 genotox inconclusive, Rab9 promoter act 3.98µM
Cc1ccc(NC(=O)C2CCCN(S(=O)(=O)c3ccc4c(c3)CCCC(=O)N4)C2)cc1N(C)C (configuration not stated)	none (no result: SMN2 splice up, ELG1 genotox, NPC1 promoter act, Luc counter, Rab9 promoter act)
Cc1cc(C)n(C(=O)CNC(=O)c2ccc(Cl)cc2Cl)n1	FLuc modulator 6.7µM (no result: SMN2 splice up, Luc counter)
O=C(NCc1ccccc1F)c1ccc2ccccc2n1	none (no result: SMN2 splice up, Luc counter)
O=C(Cn1cnc2ccccc2c1=O)c1ccc(OC(F)F)cc1	none (no result: SMN2 splice up, Luc counter)
Cc1nn2c(-c3ccco3)ccnc2c1-c1ccc(Cl)cc1	FLuc modulator 5.36µM (no result: ELG1 genotox, NPC1 promoter act, Luc counter, Rab9 promoter act)
CCN(CC)C(=O)c1ccc(-c2cccs2)s1	FLuc modulator 10.7µM, ELG1 genotox inconclusive, NPC1 promoter act 2.51µM, Rab9 promoter act 3.55µM (no result: SMN2 splice up, Luc counter)
C/C(=N\NC(=O)c1cccc(C)c1)c1cccc(NC(=O)c2ccco2)c1	FLuc modulator 15µM
CCn1c(C(=O)Nc2ccccc2C(=O)OC)cc2sc(Cl)cc21	none (no result: ELG1 genotox, NPC1 promoter act, Luc counter, Rab9 promoter act)
C=CCN=C1N[C@@H](c2ccc(Br)cc2)C(C(=O)OC)=C(C)N1Cc1ccccc1	none (no result: SMN2 splice up, ELG1 genotox, Luc counter)
COC(=O)c1c(C)sc(-c2c(-c3ccc4c(c3)OCCO4)[nH]c3c2c(=O)[nH]c(=O)n3C)c1O	none (no result: SMN2 splice up, ELG1 genotox, NPC1 promoter act, Luc counter, Rab9 promoter act)
O=C(Nc1cccc(C(F)(F)F)c1)Nc1nnc(N2CCCCCC2)s1	none (no result: SMN2 splice up, ELG1 genotox, NPC1 promoter act, Luc counter, Rab9 promoter act)
CC1CCCCC1NS(=O)(=O)CCNC(=O)c1ccc2c(c1)OCO2 (configuration not stated)	none (no result: SMN2 splice up, Luc counter)
COCCn1c(=O)c(-c2ccc(F)c(F)c2)nc2cncnc21	none (no result: FLuc modulator, ELG1 genotox, NPC1 promoter act, Rab9 promoter act)
CCCCc1ccc(NC(=O)CC(C)(C)C)cc1	FLuc modulator 15µM, NPC1 promoter act inconclusive, Rab9 promoter act inconclusive (no result: SMN2 splice up)
Cc1ccn2c(C(=O)CSc3ccccc3)c(C)nc2c1	FLuc modulator inconclusive, SMN2 splice up 25µM
